# About 31,000 (8.9%) of roughly 350,000 compounds were called active. Not shown: some 15% with an inconclusive outcome. The list comes from a sample in which actives are over-represented; it also holds similar structures and randomly drawn compounds. Entries that show only a call come without a potency. Values without a mark were called inactive. Calls follow the shape of the dose curve; as a rule, active = well fitted inhibition curve with a large enough effect; inconclusive = small, poorly fitted or top-dose-only effect; inactive = no such curve, though single readings can be large or run the other way.
# Target: Histone-lysine N-methyltransferase EHMT2 (Homo sapiens) (UniProt Q96KQ7)
# Sequence (Q96KQ7 913-1193 limits assumed): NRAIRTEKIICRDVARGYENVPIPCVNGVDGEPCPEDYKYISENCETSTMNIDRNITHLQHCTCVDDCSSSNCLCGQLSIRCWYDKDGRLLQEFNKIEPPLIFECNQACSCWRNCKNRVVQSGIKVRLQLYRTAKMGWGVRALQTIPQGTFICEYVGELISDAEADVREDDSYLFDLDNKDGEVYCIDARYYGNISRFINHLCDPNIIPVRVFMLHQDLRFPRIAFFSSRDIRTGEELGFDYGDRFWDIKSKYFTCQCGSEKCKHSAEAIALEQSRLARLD
# Assay: qHTS Assay for Inhibitors of Histone Lysine Methyltransferase G9a; also: nearly all actives have a fitted effect of over 75% in size
# Conditions: G9a H3K9 monomethylation, AlphaScreen, 2 h; series mostly up to 59 µM
# Method in brief: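 Enzyme 20 nM + cpd, 15 min RT; add b-H3K9 pep 500 nM / SAM 20 uM; 2 h RT; anti-H3K9me1 Ab 0.5 ug/mL + SA donor / anti-rabbit acceptor beads 20 ug/mL each, 10 min; AlphaScreen read.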
# Potency is read from the fitted curve at half-maximal effect.
Structure (SMILES),Potency,"activity, negative = inhibition"
CCOc1ccccc1NC(=O)CN1CCCN(Cc2cccc(Cl)c2)S1(=O)=O,inactive,
O=C(CN1CCOCC1)Nc1cc(Cl)ccc1Cl,inactive,
CCN1CCN(CCCNC(=O)c2ccc3c(c2)sc2nc(-c4ccc(OC)cc4)cn23)CC1,inactive,
COc1cc2nc(SCc3ccc(F)cc3)n3nc(CCn4c(C)nc5ccccc54)nc3c2cc1OC,inactive,
CC(=O)Nc1ccc(/C=N/NC(=O)c2cccs2)cc1,inactive,
CCc1ccc(NC(=O)c2cc3c(=O)n(Cc4cccnc4)ccc3nc2C)cc1,inactive,
CN(Cc1nc2ccccc2s1)C(=O)c1ccc(F)cc1,inactive,
Cc1csc(=O)n1CC(=O)OCC(=O)N(CC(C)C)c1c(N)n(Cc2ccccc2)c(=O)[nH]c1=O,,6.53% [at 102 µM]
Cc1nnc(SCC(=O)Nn2cnnc2)s1,inactive,
Cc1cc(C)nc(Nc2n[nH]c(-c3ccccc3N)n2)n1,7.94 µM (active),
CCC(=O)N1CCc2cc(S(=O)(=O)NC(Cc3ccccc3)C(=O)NCc3ccccc3)ccc21 (stereo not drawn),inactive,
CCN(c1ccccc1)S(=O)(=O)c1cc(C(=O)NCc2ccccn2)ccc1C,inactive,
O=C1N/C(=C/c2cccs2)C(=O)N1Cc1ccc(F)cc1,,-10.9% [at 102 µM]
CC(OC(=O)Cc1ccc(F)cc1)C(=O)N1CCc2ccccc21 (stereo not drawn),,11.4% [at 102 µM]
Cc1ccc(/C=C2/SC(=S)N(CCC(=O)NCCCN3CCOCC3)C2=O)cc1,inactive,
COc1ccc(-c2cn(-c3ccc(OC)cc3)c(=S)[nH]2)cc1,1.41 µM (active),
Cc1cc(NS(=O)(=O)c2ccc(NC(=O)C(C)Oc3cccc(C)c3C)cc2)nc(C)n1 (stereo not drawn),inactive,
CCOC(=O)CSc1nnc(NC(=O)C2CC(=O)N(c3ccc(F)cc3)C2)s1 (stereo not drawn),63.1 µM (active),
Cc1ccc(NC(=O)CN(C)C(=O)Cn2nnc(-c3ccccc3)n2)cc1,inactive,
COc1ccccc1CNC(=O)CCCn1c(=O)c2ccccc2n(CC(=O)Nc2ccc(C)cc2Cl)c1=O,inactive,
CCOc1ccc(CCNC(=O)CN(c2ccc(C)cc2)S(=O)(=O)N(C)C)cc1OCC,inactive,
Cc1ccc(CS(=O)(=O)CCC(=O)NCc2ccc(F)cc2)cc1,inactive,
CCOc1ccc(S(=O)(=O)NCCC(=O)N2CCCCCCC2)cc1,inactive,
CC(C)Cn1c(CCC(=O)O)ccc1-c1cccs1,17.8 µM (active),

Structure (SMILES),Potency,"activity, negative = inhibition"
Cc1ccc(-c2csc(NC3OC(=O)c4ccccc43)n2)cc1 (stereo not drawn),,-11.2% [at 102 µM]
Cc1ccc(C)c(NC(CC(=O)c2ccccc2)C(=O)OCC(=O)c2cccs2)c1 (stereo not drawn),28.2 µM (active),
O=C(CNc1ccccc1N1CCCC1=O)Nc1cc(Cl)ccc1-n1cncn1,inactive,
O=C(Cc1ccc(Cl)cc1)NC1CCS(=O)(=O)C1 (stereo not drawn),,28.8% [at 102 µM]
COc1ccc(/C=N\NC(=O)c2sc(N)nc2C)cc1OC,inactive,
Cc1ccc(-n2c(N)c(C(=O)N3CCOCC3)sc2=S)c(C)c1,7.94 µM (active),
O=C(Nc1nc(-c2ccncc2)cs1)C1COc2ccccc2O1 (stereo not drawn),2.24 µM (active),
COc1cc2nc(Cl)nc(NCCO)c2cc1OC,inactive,
COC(=O)c1cccc(NC(=O)CSc2nc(C)cc(=O)[nH]2)c1,inactive,
Cc1ccccc1NC(=O)CSc1nc2ccc(Nc3nc(N4CCOCC4)nc(N4CCOCC4)n3)cc2s1,,1.18% [at 102 µM]
Cc1ccc(C(=O)N/C(=C\c2ccc(F)cc2)C(=O)NCCN2CCOCC2)cc1,inactive,
Cc1cccc(NC(=S)NCCc2ccc(Cl)cc2)c1C,inactive,
CCc1nnc2c3ccccc3nc(N3CCN(c4ccc(C)cc4C)CC3)n12,inactive,
CCc1cc(C(c2ccccc2OC)N2CCOCC2)c(NC(=O)c2ccccc2)s1 (stereo not drawn),,7.98% [at 0.501 µM]
CSCC[C@H](NC(=O)N1CCn2c1nc1ccccc12)C(=O)NCc1ccc2c(c1)OCO2,inactive,
O=S(=O)(NC1CCCCC1N1CCN(c2ccccc2F)CC1)c1ccccc1 (stereo not drawn),inactive,
CCCOc1ccc(N/C=C/C(=O)C(C)(C)C)cc1,inactive,
CCC(CC)c1nnc(NC(=O)C2=COCCO2)s1,39.8 µM (active),
CC(C)C(=O)Nc1c(O)c2ccccc2[nH]c1=O,inactive,
CCN(C(=O)CSc1ncnc2sccc12)c1c(N)n(Cc2ccccc2)c(=O)[nH]c1=O,inactive,
COc1ccc(CNC(=O)c2cc3c(s2)-c2ccccc2OC3)cc1,inactive,
CC(C)(C)C(=O)c1cnc(Nc2ccccc2)s1,inactive,
N#Cc1cccc(CN2CCC(=O)N(CCO)CC2)c1,inactive,
COC(=O)c1ccc(C2C(C(=O)Nc3ccccc3)=C(C)Nc3nc4ccccc4n32)cc1 (stereo not drawn),inactive,
